Hits are enriched below; roughly 3.2% of the tested compounds scored in any of these assays.
Tau fibril ThT = qHTS for Inhibitors of Tau Fibril Formation, Thioflavin T Binding; Microtubule-associated protein tau (Homo sapiens), P10636; recombinant tau K18 P301L, heparin-induced fibrillization, ThT fluorescence; AID 1460, 2008; Potency, µM (titrated, usually from 57.4 µM), without a hit: top-dose activity, negative = inhibition, usual class: inhibitors; 2.1% of 270,000 active; further: potency means the concentration at half of the fitted maximal effect; on the % scale 0 is the no-effect control and ±100 the full control effect; nearly all actives have a fitted effect of over 55% in size
Target sequence (P10636 561-689 P618L limits assumed): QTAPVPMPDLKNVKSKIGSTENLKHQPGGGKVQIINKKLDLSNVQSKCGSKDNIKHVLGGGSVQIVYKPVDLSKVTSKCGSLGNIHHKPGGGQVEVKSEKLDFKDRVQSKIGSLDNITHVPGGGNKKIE
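K18 P301L tau (15 uM + 0.24 uM Alexa 594-tagged), heparin 20 uM, NaOAc pH 7, 6 h 37 C; ThT 30 uM, 1 h RT, ex 450/em 510 nm.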
CBFb RUNX1 block = qHTS Assay for Compounds Blocking the Interaction Between CBF-beta and RUNX1 for the Treatment of Acute Myeloid Leukemia; Runt-related transcription factor 1 (Homo sapiens) + Core-binding factor subunit beta …; AlphaScreen CBFb-His/RUNX1-biotin binding, biochemical; Potency, µM (highest dose often 59.8 µM), for inactives: top-dose activity, negative = inhibition, actives largely listed as inhibitors; 230,000 tested, under 10 active; AID 1477, 2009; further: % of control where 0% means no effect
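Interaction loss through any mechanism counts as activity. Pre-formed complex of His-CBF-beta and biotin-RUNX1 (30 nM apiece) is incubated with compound 15 min, then with 50 ng nickel and 50 ng streptavidin beads for 90 min before AlphaScreen detection.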
Lamin A splicing = qHTS Assay for Modulators of Lamin A Splicing; Potency, µM (top dose mostly 46.1 µM), for the others: top-dose ratio change, negative = inhibition, actives largely listed as inhibitors; HeLa LMNA splicing GFP/RFP minigene ratio, 48 h; 0.01% of 200,000 active; active means well fitted inhibition curve with a large enough effect in the signal ratio, with a control signal flat, not every such curve was filed as active; inconclusive means small, poorly fitted or top-dose-only effect, or effect the other way, or a change in a side signal; the % refers to the signal ratio; further: potency means the concentration at half of the fitted maximal effect; on the % scale 0 is the no-effect control and ±100 the full control effect
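S3 HeLa cells stably expressing lamin A-EGFP splicing minigene plus DsRed2, 600 cells/well, 48 h compound exposure at 37C. Laser-scanning cytometry; analysed as GFP (500-530 nm)/RFP (575-640 nm) total intensity ratio; 0.5% DMSO vehicle.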
Tau fluor cs = Counterscreen qHTS for Inhibitors of Tau Fibril Formation, Fluorescence Polarization; 0.93% of 280,000 active; Potency, µM (highest dose often 57.7 µM), for the others: top-dose activity change, negative = decrease; tau K18 P301L (four-repeat tau fragment) Alexa594 fluorescence, heparin fibrillization; further: potency means the concentration at half of the fitted maximal effect; on the % scale 0 is the no-effect control and ±100 the full control effect; nearly all actives have a fitted effect of over 55% in size
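Human K18 P301L tau (15 uM unlabeled plus 0.24 uM Alexa 594-labeled, final) in 100 mM sodium acetate pH 7 was mixed with compound and 20 uM heparin and incubated 6 hr at 37 C.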
Tau fibril FP = qHTS for Inhibitors of Tau Fibril Formation, Fluorescence Polarization; Microtubule-associated protein tau (Homo sapiens), P10636; K18 P301L tau heparin fibrillization, Alexa594 FP, 6 h; Potency, µM (highest dose often 57.7 µM), without a hit: top-dose activity, negative = inhibition, most hits filed as inhibitors; 0.39% of 280,000 active; further: potency means the concentration at half of the fitted maximal effect; on the % scale 0 is the no-effect control and ±100 the full control effect; nearly all actives have a fitted effect of over 55% in size
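Human tau K18 […] P301L fragment, 15 uM unlabeled plus 0.24 uM Alexa 594-labeled tau (final), with compound and 20 uM heparin in 100 mM sodium acetate pH 7; 6 hr at 37 C, then Alexa 594 FP read.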
JMJD2E inh = qHTS Assay for Inhibitors of Human Jumonji Domain Containing 2E (JMJD2E) | JMJD2E catalytic domain, FDH-coupled NADH fluorescence (FDH is formaldehyde dehydrogenase) | Potency, µM (highest dose often 57.1 µM), without a hit: top-dose activity change, negative = inhibition, actives largely listed as inhibitors | 1.6% of 230,000 active; active means well fitted inhibition curve with a large enough effect, not every such curve was filed as active; inconclusive means small, poorly fitted or top-dose-only effect, or another doubt; inactive means no such curve, though single readings can be large or run the other way;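 further: potency means the concentration at half of the fitted maximal effect; 0% = wells with enzyme and -100% = buffer wells without enzyme; nearly all actives have a fitted effect of over 50% in size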
Target sequence (B2RXH2 1-337 limits assumed): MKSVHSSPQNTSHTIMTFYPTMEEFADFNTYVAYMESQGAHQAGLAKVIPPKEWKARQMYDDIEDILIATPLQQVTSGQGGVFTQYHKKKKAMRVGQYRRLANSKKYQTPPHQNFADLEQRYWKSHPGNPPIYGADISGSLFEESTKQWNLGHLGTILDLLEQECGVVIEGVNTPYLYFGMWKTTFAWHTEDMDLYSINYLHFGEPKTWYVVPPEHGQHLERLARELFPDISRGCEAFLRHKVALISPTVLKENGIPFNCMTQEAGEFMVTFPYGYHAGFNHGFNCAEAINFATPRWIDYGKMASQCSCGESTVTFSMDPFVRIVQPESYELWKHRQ
* hit, by the source's call; ? = inconclusive; . = no result shown; ! = not confirmed by another sample; [ ] = dose if it differs, or a comment. Unless noted, the call rests on the fitted dose curve; in most records, active means well fitted curve in the direction sought with a large enough effect; inconclusive means small, poorly fitted or top-dose-only effect, or another doubt; inactive means no such curve, though single readings can be large; an effect the other way counts as inactive or inconclusive.

SMILES	Tau fibril ThT	CBFb RUNX1 block	Lamin A splicing	Tau fluor cs	Tau fibril FP	JMJD2E inh
O=C(Nc1ccc(Cl)cc1)N[C@@H]1c2c(ccc3ccccc23)OC[C@@H]1CO	9%	-8%	-4%	?	32µM*	8%
CCN(C(=O)CCS(=O)(=O)c1cc(Br)cc2c1N(C(=O)C1CC1)CC2)c1cccc(C)c1	-20%	.	.	-14%	5%	.
Cc1ccc(CN2C(=O)C(=O)c3cc(Br)cc(C)c32)cc1	28µM*	.	.	?	?	.
COc1cccc(/C=N/NC(=O)CSc2nnc(C)n2-c2ccccc2)c1O	-13%	-4%	?	-10%	-7%	28µM*
CCN(Cc1ccccc1)S(=O)(=O)c1ccc2[nH]c3c(c2c1)CCCCC3	0%	.	-21%[46 µM]	7.9µM*[quencher]	2%	.
O=S1(=O)N=C(Nc2ccc(O)cc2)c2ccccc21	-3%	-1%	.	-9%	8%	8%
COc1cc(C(c2c(C)[nH][nH]c2=O)c2c(C)[nH][nH]c2=O)ccc1OCc1ccc([N+](=O)[O-])cc1	10µM*	-17%	6%	?	-7%	?
Cc1c(Cl)cccc1NC(=O)Cn1cnc2nc3c(cc2c1=O)CCCC3	12%	.	-13%[46 µM]	0%	-11%	.
CCCC[n+]1ccn(C2=C([O-])c3ccccc3C(=O)/C2=N\S(=O)(=O)c2ccc(Cl)cc2)c1	11µM*	2%	.	?	?	-16%
COc1ccccc1N1CSC2=C(C#N)C(c3ccc(SC)cc3)CC(=O)N2C1 (centres undefined)	28µM*	-19%	-1%	-24%	?	22µM*
CCNC(=S)N/N=C1\C(=O)c2cccc3cccc1c23	?	4%	2%	-21%	8%	-2%
CC[C@H](C)[C@@H](NC(=O)O[C@@H]1C(=O)c2ccc(OC)cc2O[C@H]1c1ccc2c(c1)OCO2)C(=O)OC	-8%	-7%	.	-10%	3%	-1%
CCN1CCc2nc3sc(C(=O)c4ccccc4)c(N)c3cc2C1	8.9µM*	.	.	16µM*[quencher]	-12%	.
O=C(CNC(=O)c1ccncc1)N/N=C/c1ccccn1	-8%	-4%	.	-5%	0%	-7%
CC1(C)CC(=O)C(N=Nc2cc(Cl)c(Cl)c(Cl)c2)=C(O)C1	-19%	-9%	11%	-12%	-3%	0%
O=C1CC(c2ccccc2)Sc2ccccc2N1Cc1ccc(F)cc1 (centres undefined)	-8%	.	.	-11%	-2%	.
Cc1ccc(N2C(=O)C(Cl)=C(N3CCOCC3)C2=O)cc1Cl	14µM*	2%	-7%	?	22µM*	0%
COc1cc(/C=N/Nc2nc(N3CCCC3)nc(N3CCCC3)n2)ccc1O	-5%	-2%	-4%	-18%	12%	0%
COc1cccc(/C=N/NC(=O)C[n+]2ccccc2)c1O	?	?	?	-5%	-10%	14µM*
COc1cc(NC(=O)CCc2nc3cccnc3n2Cc2cccs2)cc(OC)c1OC	?	.	.	-30%	7%	.
O=C(N/N=C/c1c[nH]c2ccccc12)C1CC1c1ccccc1 (centres undefined)	?	-7%	?	14µM*[quencher]	4%	-8%
COc1ccc(CC(=O)Nc2ccc3nc(N4CCCCC4)cc(C)c3c2)cc1	?	.	.	13µM*[quencher]	3%	.
COc1ccc(Cl)cc1NC(=O)c1cnc(SC)nc1-c1ccccc1	1%	.	-17%[46 µM]	-22%	?	.
CC1CCC2C(=O)N3CCCC3C(=O)N2C1c1ccc(Br)cc1 (centres undefined)	-10%[11.5 µM]	11%[13.1 µM]	.	-11%[11.6 µM]	2%[11.6 µM]	.
Cc1ccc(NC(=O)CCC(=O)N/N=C/c2cc([N+](=O)[O-])ccc2O)cc1	?	-4%	?	-11%	8%	?
SMILES	Tau fibril ThT	CBFb RUNX1 block	Lamin A splicing	Tau fluor cs	Tau fibril FP	JMJD2E inh
N#C/C(=C\c1ccc(Sc2ccc(Cl)cc2)o1)c1nc2ccccc2[nH]1	?	1%	-16%	7.1µM*[quencher]	?	-6%
CCOC(=O)N1CCN(c2c(NCCc3ccccc3)c(=O)c2=O)CC1	-14%	2%	0%	1%	7%	13%
Oc1ccc(/C=N/N=C/c2ccc(O)cc2)cc1	?	-2%	4%[46 µM]	-15%	4%	4%
CCc1ccc(Sc2cc(C(=O)NCCCN3CCC(C)CC3)c3ccccc3n2)cc1	-6%	.	?	-15%	-13%	.
CC(=O)OCCCNc1cc(Sc2ccc(C)cc2)c2nonc2c1[N+](=O)[O-]	?	2%	-6%	?	-8%	6%
CC(C)(C)OC(=O)N1CCC(c2c(C(=O)NC3CCCCC3)cnn2-c2ccc(F)cc2F)CC1	-12%	.	-5%[46 µM]	-12%	2%	.
O=C(O)c1cc(C(=O)O)cc(-c2ccc(/C=c3/sc4nc5ccccc5n4c3=O)o2)c1	?	-1%	.	-8%	2%	13µM*
CCCCC(CC)COC(=O)CC(C(=O)OCC(CC)CCCC)S(=O)(=O)O (centres undefined)	.	1%	.	.	.	.
Cc1ccc(S(=O)(=O)Oc2ccc(/C=N/N=C3/NC(=O)C(CC(=O)O)S3)cc2)cc1 (centres undefined)	-15%	-2%	-7%[46 µM]	1%	0%	3%
O=C(/C=C/c1ccc(Cl)cc1)Nc1nc(-c2cccs2)ns1	7%	.	?	-14%	?	.
Fc1ccc2[nH]c(-c3cccs3)cc2c1	?	.	.	11µM*[quencher]	?	.
COc1ccc(Br)cc1C1CC(=O)N2CN(C)CSC2=C1C#N (centres undefined)	?	-2%	5%	-15%	?	-4%
Nc1c(C(=O)Nc2ccc(Br)cc2)sc2nc(-c3ccncc3)ccc12	?	.	.	?	3%	.
CCN(CC)c1ccc2cc(C(=O)Nc3cccnc3N3CCOCC3)c(=O)oc2c1	18%	-6%	-5%	3%	-1%	-3%
COCCCNC(=S)N/N=C/c1ccc(O)cc1	-5%	-6%	2%[46 µM]	-11%	-2%	-16%
Cc1ccc(OCC(=O)NCC2(N(C)C)CCCCC2)cc1C	-3%	.	10%[46 µM]	0%	6%	.
Cc1cc(Nc2cccc(Cl)c2)nc2ccc(NC(=O)COc3ccc(Cl)cc3)cc12	?	.	?	7.9µM*[quencher]	-9%	.

Screening results (PubChem BioAssay)
